Vif-A3F inh: Vif-A3F binding inhibition; 390,000 tested, 0.2% active; Potency, µM (titrated, usually from 46.1 µM); HeLa A3F-eYFP + Vif (tagged APOBEC3F with the HIV-1 protein that degrades it), YFP fluorescence increase; AID 602313; further: nearly all actives have a fitted effect of over 65% in size
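HeLa cells stably expressing Vif plus C-terminally eYFP-tagged A3F were seeded, incubated overnight at 37 deg C, dosed with compound, incubated overnight again at 37 deg C. Yellow fluorescence (Ex 488/Em 500-530) reported blocked Vif-mediated A3F-eYFP degradation.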
Vif-A3G inh: Vif-A3G binding inhibition | Q9HC16 | HeLa A3G-eYFP + Vif (tagged APOBEC3G with the HIV-1 protein that degrades it), YFP fluorescence, overnight | Potency, µM (highest dose often 46.1 µM), actives largely listed as inhibitors | 410,000 tested, 0.076% active; further: nearly all actives have a fitted effect of over 60% in size
Target sequence (Q9HC16 whole entry, looked up): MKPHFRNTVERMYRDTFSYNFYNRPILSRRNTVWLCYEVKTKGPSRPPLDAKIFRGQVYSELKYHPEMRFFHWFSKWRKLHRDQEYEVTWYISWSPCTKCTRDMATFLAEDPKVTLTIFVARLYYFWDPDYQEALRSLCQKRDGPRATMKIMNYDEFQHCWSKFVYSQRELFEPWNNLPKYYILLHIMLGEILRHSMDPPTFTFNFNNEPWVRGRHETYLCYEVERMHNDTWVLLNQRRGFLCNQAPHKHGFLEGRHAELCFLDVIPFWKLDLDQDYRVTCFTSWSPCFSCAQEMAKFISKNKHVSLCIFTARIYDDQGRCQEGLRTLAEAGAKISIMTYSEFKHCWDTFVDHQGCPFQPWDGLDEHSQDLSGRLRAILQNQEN
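Read-out is eYFP fluorescence (Ex 488/Em 500-530) from Vif-expressing HeLa A3G-eYFP cells; more signal means A3G escaped Vif-mediated degradation. Cells plated overnight, compound pinned in, incubated overnight at 37 deg C.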
PINK1 expr mod: modulators of PINK1 expression | PINK1 immunofluorescence, high-content cytometry, 24 h | Potency, µM (top dose mostly 76.6 µM), actives largely listed as activators | 410,000 tested, 0.2% active | AID 624263; active means well fitted activation curve with a large enough effect; inconclusive means small, poorly fitted or top-dose-only effect; cell line not stated here; further: nearly all actives have a fitted effect of over 65% in size
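PINK1 protein level read as immunofluorescence by microplate cytometer in a fixed, stained stable cell line after 24 h exposure to five compound concentrations, with CCCP as control.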
GRP78 ERSR act: induces the endoplasmic reticulum stress response in human glioma cells. U87-MG GRP78 promoter luciferase reporter, 16 h. Potency, µM, hits mostly activators. 420,000 tested, 0.02% active. AID 602332; further: series mostly up to about 76 µM; nearly all actives have a fitted effect of over 35% in size
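ERSR induction read as luciferase luminescence (Bright-Glo, 10 min at room temperature) in stably transfected human U87-MG glioma cells exposed to compounds for 16 h, using GRP78 as sensor.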
LDHA inh: blocks human lactate dehydrogenase A; purified LDHA, NADH/diaphorase-resazurin fluorescence; active compounds read low; P00338; 480,000 tested, 0.15% active; activity change, % (values are at about 110 or 230 µM); in the data active means activity change below about -30%; inconclusive means mostly about -25% to -30%
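LDH5 2 nM; NADH 0.06 mM, pyruvate 0.2 mM; 200 mM Tris pH 7.4, EDTA, Tween-20; 5 min RT. Detection: diaphorase 0.133 mg/mL + resazurin 37 µM, fluorescence ex540/em590 at 0 and 20 min; normalized to enzyme-free and DMSO wells.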
Akt phos inh: blocks phosphorylation of Akt; activity change, % for hits at 50 µM; AID 651550; 360,000 tested, 0.32% active; Neuro2A IGF-stimulated pAkt S473 HTRF, 20 min; active compounds read low; in the data active means activity change below about -80%; inconclusive means mostly about -51% to -80%
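Neuro2A cells (4,500/well, DMEM with 0.5% FBS) were treated with compound at a single 50 µM final concentration, stimulated with 6 nM IGF for 20 min at 37 °C, and lysed. Phospho-Akt Ser473 was read by HTRF as 665/615 ratio ×10^4.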
Each line names hits and unclear results; the compound was inactive in the other large screens. The list is not random: actives were taken first. Their share in the collection is about 0.74%. Unless noted, the call rests on the fitted dose curve; in most records, active means well fitted curve in the direction sought with a large enough effect; inconclusive means small, poorly fitted or top-dose-only effect, or another doubt; inactive means no such curve, though single readings can be large; an effect the other way counts as inactive or inconclusive.

Cc1ccc(NC(=O)c2c(C)nc3sc(C(=O)NC4CCCC4)c(N)c3c2-c2ccco2)c(C)c1	Vif-A3F inh 2.82µM, PINK1 expr mod inconclusive
c1ccc(N=c2nc(-c3ccccc3)n(-c3ccccc3)s2)cc1	PINK1 expr mod 15.8µM (no result: Vif-A3F inh, Akt phos inh)
S=c1[nH]nc(-c2ccccc2)n1CC1CCCO1 (stereo not drawn)	Akt phos inh -99.4%
CC(C)NC(=S)N/N=C/c1sc(N2CCCCC2)nc1-c1cccs1	Vif-A3F inh 11.2µM, Vif-A3G inh inconclusive
CC(O)CNc1nc2c(c(=O)n(C)c(=O)n2C)n1CCc1ccccc1 (stereo not drawn)	Akt phos inh -111.5%
CSCCC(NC(=O)OCc1ccccc1)C(=O)O (stereo not drawn)	Akt phos inh -104.4%
Cc1ccc(Sc2c([N+](=O)[O-])ncn2C)cc1	Akt phos inh -110%
COc1ccc(S(=O)(=O)N2CCC(N3CCN(c4ccccc4OC)CC3)CC2)cc1	LDHA inh -32
Cc1ccc(S(=O)(=O)NCC2(c3ccccc3)CC2)c(Cl)c1	none (no result: Vif-A3F inh, Vif-A3G inh, PINK1 expr mod, GRP78 ERSR act, Akt phos inh)
COc1ccccc1NC(=O)c1sc2ncn(CC(=O)Nc3ccccc3)c(=O)c2c1C	Vif-A3F inh 25.1µM
Cc1cccc(NC(=O)CCCN2C(=O)c3ccccc3C2=O)n1	Akt phos inh -111.4%
O=C(CCN1C(=O)c2ccccc2C1=O)NC1=NCCS1	Akt phos inh -112.5%
NC(Cc1cc(I)c(Oc2ccc(O)c(I)c2)c(I)c1)C(=O)O (stereo not drawn)	none (no result: Vif-A3F inh, Vif-A3G inh, PINK1 expr mod, LDHA inh, Akt phos inh)
Cc1ccc(N/C=C/c2onc(C)c2[N+](=O)[O-])cc1	none
COc1cccc(NC(=O)c2ccccc2-c2nc(-c3ccc(Cl)cc3)no2)c1	Akt phos inh -109%
O=C1/C(=C/c2ccccc2Cl)Cc2ccccc21	none (no result: Vif-A3F inh, Vif-A3G inh, PINK1 expr mod, GRP78 ERSR act, Akt phos inh)
O=c1c(C=Nc2cccc(C(F)(F)F)c2)c[nH]n1-c1cccc(Cl)n1	none
COc1ccc(NC(=O)CCc2c(C)nc3nc(C)nn3c2C)cc1	Akt phos inh -117.5%
Clc1ccc(N2CCN(c3ncnc4nc[nH]c34)CC2)cc1Cl	LDHA inh -31.1 (no result: Vif-A3F inh, Vif-A3G inh, PINK1 expr mod, GRP78 ERSR act, Akt phos inh)
O=c1c(C=Nc2ccc(Cl)cc2)c[nH]n1-c1cccc(Cl)n1	LDHA inh -52
CCN(CC)S(=O)(=O)c1cc([N+](=O)[O-])ccc1N=Nc1c(O)[nH]c2ccccc12	Vif-A3F inh 13µM, PINK1 expr mod 11µM
COC(=O)c1ccc(Cl)cc1NC(=O)N1CC=C(c2c[nH]c3ccccc23)CC1	Vif-A3F inh 22µM, Vif-A3G inh inconclusive (no result: Akt phos inh)
C/C=C/c1ccc(OCCNCc2ccccc2)c(OC)c1	none
COC(=O)c1cc(C)nc(Nc2nc(C(N)Cc3ccc(F)cc3)cs2)n1 (stereo not drawn)	none (no result: Vif-A3F inh)
N#Cc1c(NC(=O)CN2CCOCC2)oc(-c2ccccc2)c1-c1ccccc1	Akt phos inh -107%
Oc1[nH]c2ccccc2c1N=Nc1ccccc1	Vif-A3F inh 25µM, Vif-A3G inh inconclusive
Clc1cccc(N2CCN(c3ncnc4nc[nH]c34)CC2)c1	none
COC(=O)c1ccc(COc2ccc(C(=O)c3ccc(Cl)cc3)cc2)cc1	none (no result: Vif-A3F inh, Vif-A3G inh, PINK1 expr mod, GRP78 ERSR act, Akt phos inh)
NC(=O)c1sc2nc3c(c(-c4ccco4)c2c1N)CCCC3	none
NC(=O)N/N=C/c1sc(N2CCCCC2)nc1-c1cccs1	Vif-A3G inh inconclusive
O=[N+]([O-])c1ccccc1S(=O)(=O)Nc1ccc(-c2ccc(N3CCOCC3)nn2)cc1	Vif-A3F inh 13µM
CCOc1cc(Br)c(/C=C2/NC(=O)NC2=O)cc1OCC	none (no result: Vif-A3F inh, Vif-A3G inh, PINK1 expr mod, GRP78 ERSR act, Akt phos inh)
O=C1/C(=C/c2ccccc2Br)Cc2ccccc21	none (no result: Vif-A3F inh, Vif-A3G inh, PINK1 expr mod, GRP78 ERSR act, Akt phos inh)
Oc1[nH]c2ccccc2c1N=Nc1ccc(F)cc1	Vif-A3F inh inconclusive, Vif-A3G inh inconclusive
COCCCNC(=O)COc1ccc2c(C)c(Cc3ccccc3)c(=O)oc2c1C	none (no result: Vif-A3F inh, Vif-A3G inh, PINK1 expr mod, GRP78 ERSR act, Akt phos inh)
N#C/C(=C/c1ccccc1)C(=O)NCc1ccccc1	GRP78 ERSR act inconclusive
CC(C)N(C)S(=O)(=O)N(C)CC1COc2ccccc2O1 (stereo not drawn)	LDHA inh -32.4 (no result: Vif-A3F inh, Vif-A3G inh, PINK1 expr mod, GRP78 ERSR act, Akt phos inh)
